# Rows were chosen to be rich in hits. Some 6.8% of all compounds tested hit in one or more screens of this group.
# MCF10A rereplic: A quantitative high throughput screen for small molecules that induce DNA re-replication in MCF 10a normal breast cells | MCF 10A DNA re-replication, Hoechst nuclear intensity, 48 h | Potency, µM (highest dose often 46.1 µM), for inactives: top-dose activity, positive = re-replication, usual class: activators | 2.9% of 350,000 active; further: % of control where 0% means no effect; nearly all actives have a fitted effect of over 50% in size
# KB-3-1 tox: qHTS assay for MDR1-selective chemotherapeutics: Primary screen using the parental adenocarcinoma cell KB-3-1; 1.4% of 400,000 active; Potency, µM (highest dose often 46.1 µM), actives largely listed as cytotoxic; KB-3-1 viability, CellTiter-Glo ATP luminescence, 72 h; AID 1347075, 2019; further: on the % scale 0 is the no-effect control and ±100 the full control effect; nearly all actives have a fitted effect of over 60% in size
#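 Cytotoxicity measured as CellTiter-Glo luminescence after 72 h at 37 C. Compound titrations were pinned onto drug-naive KB-3-1 parental adenocarcinoma cells grown in DMEM with 10% FBS, and normalized data fitted to concentration-response curves.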
# SW480 rerep: A quantitative high throughput screen for small molecules that induce DNA re-replication in SW480 colon adenocarcinoma cells. Potency, µM (highest dose often 46.1 µM), for inactives: top-dose re-replication activation, usual class: activators. AID 624297, 2012. 1.8% of 340,000 active. SW480 DNA re-replication, Hoechst DNA content imaging, 48 h; further: % of control where 0% means no effect; nearly all actives have a fitted effect of over 55% in size
#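 First, 250 cells per well were seeded. Next, compound or vehicle (23 nL) was pinned in, plates sat 48 hr at 37 C. Finally Hoechst was added for 40 min before fluorescence scanning.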
# TSG101-PTAP inh: qHTS Assay for Iinhibitors of HIV-1 Budding by Blocking the Interaction of PTAP/TSG101; Fluorescence polarization, FITC-PTAP peptide / Tsg101 binding; Potency, µM (highest dose often 115 µM), without a hit: at the top dose activity change, negative = inhibition, actives largely listed as inhibitors; 340,000 tested, under 10 active; AID 493005, 2010; active means well fitted inhibition curve with a large enough effect in the main read-out, with a control signal flat, not every such curve was filed as active; inconclusive means small, poorly fitted or top-dose-only effect, or effect the other way, or a change in a side signal; inactive means no such curve, though single readings can be large or run the other way; further: % of control where 0% means no effect
# Target sequence (Q99816 whole entry, looked up): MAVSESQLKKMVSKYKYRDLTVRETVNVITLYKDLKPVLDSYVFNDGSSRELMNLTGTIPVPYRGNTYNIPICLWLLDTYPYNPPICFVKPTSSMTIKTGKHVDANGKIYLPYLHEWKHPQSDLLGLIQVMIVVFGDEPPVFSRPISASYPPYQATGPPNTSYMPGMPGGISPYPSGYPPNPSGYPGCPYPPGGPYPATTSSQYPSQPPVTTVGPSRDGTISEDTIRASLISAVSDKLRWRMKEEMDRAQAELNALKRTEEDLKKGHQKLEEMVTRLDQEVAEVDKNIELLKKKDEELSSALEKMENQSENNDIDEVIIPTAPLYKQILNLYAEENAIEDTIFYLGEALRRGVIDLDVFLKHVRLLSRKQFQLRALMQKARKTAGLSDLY
#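 Fluorescence anisotropy tracks displacement of a FITC-tagged PTAP peptide (50 nM) from the Tsg101 binding domain (10 uM), following a 20 min room-temperature incubation at pH 7.5.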
# KB-V1 MDR tox: qHTS assay for MDR1-selective chemotherapeutics: Primary screen using the drug-selected MDR subline cells KB-V1. KB-V1 MDR cells viability, CellTiter-Glo, 72 h. Potency, µM (series often up to 46.1 µM), hits mostly cytotoxic. 3.4% of 400,000 active; further: on the % scale 0 is the no-effect control and ±100 the full control effect; nearly all actives have a fitted effect of over 60% in size
#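 Potencies derive from concentration-effect curves fitted to normalized luminescence (CellTiter-Glo) of KB-V1 cells treated for 72 h at 37 degrees C in phenol-red-free DMEM containing 10% FBS.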
# PINK1 expr mod: A Quantitative High throughput Screen to Identify Chemical Modulators of PINK1 Expression; PINK1 immunofluorescence, high-content cytometry, 24 h; AID 624263, 2012; 0.2% of 410,000 active; Potency, µM (doses to about 76.6 µM), for inactives: top-dose activation (PINK1 increase), usual class: activators; active means well fitted activation curve with a large enough effect; inconclusive means small, poorly fitted or top-dose-only effect; cell line not stated here; further: % of control where 0% means no effect; nearly all actives have a fitted effect of over 65% in size
#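 A stable cell line was treated with compounds at 5 concentrations for 24 hours, with CCCP as control. PINK1 levels and mitochondrial localization were measured by immunofluorescence with mitochondrial, cell and nuclear markers after fixation, read by laser-scanning cytometry.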
# * hit, by the source's call; i = inactive; ? = inconclusive; / = no result given; ! = repeats disagree; [ ] = dose if it differs, or a comment. Unless noted, the call rests on the fitted dose curve; in most records, active means well fitted curve in the direction sought with a large enough effect; inconclusive means small, poorly fitted or top-dose-only effect, or another doubt; inactive means no such curve, though single readings can be large; an effect the other way counts as inactive or inconclusive. Potency means the concentration at half of the fitted maximal effect.
SMILES,MCF10A rereplic,KB-3-1 tox,SW480 rerep,TSG101-PTAP inh,KB-V1 MDR tox,PINK1 expr mod
Cc1cc(-c2ccccc2)nc(N/N=C/c2ccc(O)cc2)n1,?,21µM*,-436%,-8%,?,11%
COc1ccccc1NS(=O)(=O)c1cccc(NC(=O)Nc2ccc(Cl)cc2)c1,?,?,?,-2%,?,?
COC(=O)C1CCCCN1Cc1ccc2c(c1)CN(Cc1cn[nH]c1-c1ccc(F)cc1)CCO2 (stereo not given),/,/,/,/,/,1%
COc1cc(S(=O)(=O)N2CCN(Cc3ccccc3)CC2)ccc1Br,10µM*,i,?,-2%,i,0%
CN(C)CCCN(Cc1cc2cc3c(cc2[nH]c1=O)OCO3)C(=S)Nc1cccc(Cl)c1,16µM*,i,?,-1%,i,-2%
Cn1ncc([N+](=O)[O-])c1C(=O)Nc1ccc(Cl)cc1,?,i,-11%,-4%,i,-1%
Cc1cccc2cc3c(NC(=O)C(C)(C)C)nn(CC(C)C)c3nc12,?,i,21µM*,-5%,i,11%
O=C(CCCN1CCOCC1)c1ccc2c(c1)OCCO2,?,i,2%,-8%,i,/
COc1ccc(-c2ccc(CCC(=O)O)n2-c2ccccc2C(F)(F)F)cc1,/,18µM*,/,/,i,1%
Cc1cc(=O)c2cc(C(=O)Nc3ccc(F)cc3)ccc2[nH]1,/,i,/,/,i,-2%
Cc1ccc(CNC(=O)Cn2ccn(-c3cc(C)cc(C)c3)c(=O)c2=O)cc1,/,/,/,/,/,0%
O=C(CCN1CCCCC1)c1ccc2c(c1)OCO2,?,?,-1%[9.22 µM],-1%,i,0%
COc1cc(SC)ccc1C(=O)N1CCN(c2ccccc2OC)CC1,18µM*,6.5µM*,?,-4%,16µM*,10%
COCCCNC(=O)CSc1c2c(nc3ccc(Cl)cc13)CCCC2,23µM*,i,0%,1%,i,2%
COc1ccc(C(=O)N2c3ccccc3C=CC2C#N)cc1 (stereo not given),?,i,?,0%,i,5%
CC(C)COc1ccc(CN=C(N)N=C(N)N)cc1Cl,?,13µM*,-8%,-5%,i,5%
CC12CCC(=O)C=C1CCC1C2CCC2(C)C(c3csc(N)n3)CCC12 (stereo not given),16µM*,?,?,0%,21µM*,0%
Nc1nc2ccccc2n1C(=O)CCc1ccccc1,?,18µM*,?,-4%,i,14%
CCCN1CNc2c(c(=O)[nH]c(=S)n2CCc2cccc(OC)c2OC)C1,/,/,/,/,/,0%
O=C(NCc1ccc2c(c1)OCO2)c1ccc(CS(=O)(=O)c2cccc(C(F)(F)F)c2)o1,4%,i,0%,-4%,18µM*,2%
COc1ccc([C@H]2CC(=O)C=C(c3cc(C)ccc3OC)C2)cc1,?,21µM*,16µM*,0%,5.8µM*,2%
Cc1ccc(N2C(=O)N(CC(=O)c3cc(C)ccc3C)C(=O)C2C)cc1 (stereo not given),?,?,15%,0%,16µM*,-1%
Cc1ncoc1C(=O)N1CCCC(CCC(=O)NCc2ccccc2F)C1 (stereo not given),-21%,?,?,0%,?,9%
Cc1ccc(S(=O)(=O)CCC(=O)c2ccc(F)cc2)cc1,4.6µM*,i,?,-2%,i,0%
O=C1CN(c2nc(-c3ccccc3)c3cc(Cl)ccc3n2)c2ccccc2N1,0%,i,?,0%,i,?
SMILES,MCF10A rereplic,KB-3-1 tox,SW480 rerep,TSG101-PTAP inh,KB-V1 MDR tox,PINK1 expr mod
CCOC(=O)C(=O)Nc1nc(-c2ccccc2)c(-c2ccccc2)o1,17%,i,0%,0%,i,0%
O=C(c1cc2c(s1)CCCCC2)N1CCN(c2ncccn2)CC1,0%,i,-1%,-4%,16µM*,5%[38.3 µM]
CCOC(=O)C(=NC(C)C)NNc1cc(Cl)ccc1Cl,16µM*,i,-9%,0%,i,?
CC1=C(C(=O)N2CCOCC2)CC(CC(=O)NC(c2ccccc2)c2ccccc2)C(=O)N1CCC1=CCCCC1 (stereo not given),/,i,/,/,10µM*,2%
COc1ccccc1COCC(O)CN(Cc1ccco1)Cc1ccccc1O (stereo not given),13%,i,8%,1%,7.3µM*,4%
COc1ccc(NC(=O)c2c(Nc3ccccc3)sc(C(=O)c3ccc(F)cc3)c2N)cc1,18%,2.1µM*,5%,-3%,?,?
CCOC(=O)c1cnc(SCC(=O)NCc2cccs2)nc1N,2%,i,6%,-4%,i,-2%[38.3 µM]
Cc1nc(-c2ccc(S(=O)(=O)N(C)Cc3ccccc3)cc2)co1,/,i,/,/,i,-4%
CC(=O)N1CCc2cc(S(=O)(=O)NC(C(=O)Nc3ccc(C)cc3C)C(C)C)ccc21 (stereo not given),/,i,/,/,i,2%
C/C1=C2N=C(/C=C3N=C(/C(C)=C4\[N-]C(C)(C5N=C1C(C)(CCC(=O)NCC(C)OP(=O)([O-])O[C@H]1C(O)C(n6cnc7cc(C)c(C)cc76)O[C@@H]1CO)C5CC(N)=O)C(C)(CC(N)=O)C4CCC(N)=O)C(C)(CC(N)=O)C\3CCC(N)=O)C(C)(C)C/2CCC(N)=O.[CH2-]C1OC(n2cnc3c(N)ncnc32)C(O)C1O.[Co] (stereo not given in full),1%,/,/,/,/,/
CCN(CC)S(=O)(=O)c1cccc(-c2nnc(SCCCC(=O)c3ccc(F)cc3)o2)c1,21%,i,-12%,-7%,16µM*,/
CC(C)=NOc1cc(NC(=O)CCl)cc([N+](=O)[O-])c1,6.5µM*,18µM*,9.2µM*,-3%,16µM*,-2%
CS(=O)(=O)N1CCN(c2ccccc2NC(=O)c2cc(Br)ccc2Cl)CC1,-2%,?,3%,-1%,i,2%
COc1ccc(/C=N/NC(=O)c2ccc3c(c2)OCCO3)cc1[N+](=O)[O-],-4%,i,-3%,-5%,i,7%
CN(C)c1cccc(-c2ncnc(N3CCC(C(N)=O)CC3)n2)c1,/,i,/,/,i,/
CCc1ccccc1OCC(=O)N(CC)CC(=O)NCc1ccc(F)cc1,?,i,-1%,0%,i,2%
COc1ccc(C)cc1NC(=O)CN(C)S(=O)(=O)c1cnc[nH]1,23µM*,i,?,0%,i,3%[38.3 µM]
O=C1C=C(N2CCN(c3ccccn3)CC2)C(=O)c2c(O)ccc(O)c21,28%,?,?,-4%,15µM*,-6%

# Compound activity (PubChem BioAssay)
